# From PubChem BioAssay (NCATS)
# Records with an inconclusive call do not appear. Entries that show only a call come without a potency. Active and inactive are the calls of the source. Calls come from the whole dose curve; as a rule, active = well fitted cell-killing curve with a large enough effect; inconclusive = small, poorly fitted or top-dose-only effect, or effect the other way; inactive = no such curve, though single readings can be large or run the other way. Non-standard residues stand in square brackets, D forms with d. Residues, ends and D or L forms follow the SMILES beside them. *: point of attachment. Sta = CC(C)C[C@H](N)[C@@H](O)CC(=O)O; Isovaleryl = CC(C)CC(=O)*
# Assay: Quantitative High-Throughput drug screen in 47 multiple myeloma cell lines against the NCATS MIPE library collection: XG6_PLB cell viability assay (AID 1919865); note: nearly all actives have a fitted effect of over 40% in size
# Conditions: XG6 myeloma viability, CellTiter-Glo ATP luminescence, 48 h; series mostly up to 45.8 µM
# Description: PI: Beverly A. Mock Ph.D.
# Laboratory of Cancer Biology and Genetics,
# Center for Cancer Research, National Cancer Institute,
# National Institute of Health, Bethesda, Maryland
# Drug resistance and disease progression are common in multiple myeloma (MM) patients, underscoring the need for new therapeutic combinations. […] We hypothesized that effective combinations would reduce MYC expression and enhance p16 activity. […] These preclinical data identify potentially useful drug combinations for evaluation in drug-resistant MM and reveal potential mechanisms of combined drug sensitivity.
# Described herein is the primary MIPE qHTS used to cherrypick compounds. Validated compounds were then further tested for potential synergistic activiy.
# [1] Peat TJ, Gaikwad SM, Dubois W, Gyabaah-Kessie N, Zhang S, Gorjifard S, Phyo Z, Andres M, Hughitt VK, Simpson RM, Miller MA, Girvin AT, Taylor A, Williams D, D'Antonio N, Zhang Y, Rajagopalan A, Flietner E, Wilson K, Zhang X, Shinn P, Klumpp-Thomas C, McKnight C, Itkin Z, Chen L, Kazandijian D, Zhang J, Michalowski AM, Simmons JK, Keats J, Thomas CJ, Mock BA. Drug combinations identified by high-throughput screening promote cell cycle transition and upregulate Smad pathways in myeloma. Cancer Lett. 2023 Aug 1;568:216284. doi: 10.1016/j.canlet.2023.216284. Epub 2023 Jun 24. PMID: 37356470; PMCID: PMC10408729.
# SEQUENCE No. (e.g., 1, 2, 3, etc.); […] (e.g., Cells, Incubation, Reagent, etc.); VALUE and DESCRIPTION.
# 1; Cells; 5 uL; white, solid bottom 1536-well Greiner assay plate.
# 2; Compounds; 23 nL; Kalypsis pin tool (Wako USA) equipped with a 1536-well pin head to transfer to the assay plates.
# 3; Incubation; 48 hours; 37C incubation.
# 4; Reagent;5uL; CellTiter Glo (Promega).
# 5; Detector; 425V; Luminescence; Viewlux PerkinElmer.
# NOTES (numbers refer to Sequence numbers above)
# 1. The cell-based screening methods employed in this study were like those previously published. Briefly, the corresponding myeloma cell lines were screened in 1,536-well plates with 500 cells, 5-uL per well for inhibition of cell viability (assessed by measuring ATP levels with CellTiterGlo).
# 2. NCATS MIPE 4.0 library of approved and investigational drugs were added using the Kalypsis pin tool. Wells treated with DMSO only for 100% viability and media only for 0% viability were used as controls.
# 3. The assay plates were covered and incubated for 48 hours in a 37C, 5% CO2 incubator with controlled humidity.
# 4. After 48 hours, CellTilter-GloTM luminescent substrate mix (Promega) reagent was added to the assay plate and plates we incubated for 5 min at room temperature.
# 5. Signal was measured as median relative luminescence units on a ViewLux (PerkinElmer) multiplate reader.
# [1] Heske CM, Davis MI, Baumgart JT, Wilson K, Gormally MV, Chen L, Zhang X, Ceribelli M, Duveau DY, Guha R, Ferrer M, Arnaldez FI, Ji J, Tran HL, Zhang Y, Mendoza A, Helman LJ, Thomas CJ. Matrix Screen Identifies Synergistic Combination of PARP Inhibitors and Nicotinamide Phosphoribosyltransferase (NAMPT) Inhibitors in Ewing Sarcoma. Clin Cancer Res. 2017 Dec 1;23(23):7301-7311. doi: 10.1158/1078-0432.CCR-17-1121. Epub 2017 Sep 12. PMID: 28899971; PMCID: PMC6636827.
# Potency is the fitted concentration of half-maximal effect.
row,SMILES,Potency
1,CC[C@]1(O)C[C@H]2CN(CCc3c([nH]c4ccccc34)[C@@](C(=O)OC)(c3cc4c(cc3OC)N(C=O)[C@H]3[C@@](O)(C(=O)OC)[C@H](OC(C)=O)[C@]5(CC)C=CCN6CC[C@]43[C@@H]65)C2)C1,inactive
2,CS(=O)(=O)OCCCCOS(C)(=O)=O,inactive
3,O=C(O)c1cn(-c2ccc(F)cc2)c2cc(N3CCNCC3)c(F)cc2c1=O,inactive
4,O=C(O)c1cccnc1Nc1cccc(C(F)(F)F)c1,inactive
5,CCOC(=O)c1c(C)n(C)c2ccc(O)cc12,inactive
6,CCC[C@@H]1C[C@@H](C(=O)N[C@@H]([C@H]2O[C@H](SC)[C@H](O)[C@@H](O)[C@H]2O)[C@@H](C)O)N(C)C1,inactive
7,CCOc1cc(CC(=O)N[C@@H](CC(C)C)c2ccccc2N2CCCCC2)ccc1C(=O)O,inactive
8,COC1=C(OC)C(=O)C(CCCCCCCCCCO)=C(C)C1=O,20.9 µM (active)
9,CNC[C@H](O)c1ccc(O)c(O)c1,inactive
10,CC(C)c1ccc2oc3nc(N)c(C(=O)O)cc3c(=O)c2c1,inactive
11,O=C(NOCC1CC1)c1ccc(F)c(F)c1Nc1ccc(I)cc1Cl,6.62 µM (active)
12,Cc1ccc(C(=O)c2cc(O)c(O)c([N+](=O)[O-])c2)cc1,23.5 µM (active)
13,CCCCN(CCCC)CCC(O)c1cc2c(Cl)cc(Cl)cc2c2cc(C(F)(F)F)ccc12 (stereo not given),26.4 µM (active)
14,Cc1cc2c(s1)Nc1ccccc1N=C2N1CCN(C)CC1,inactive
15,CC1Cc2ccccc2N1NC(=O)c1ccc(Cl)c(S(N)(=O)=O)c1 (stereo not given),inactive
16,Cc1cc(=O)c2c(O)c3c(O)cc(=O)c4c3c3c(cc(O)c1c23)C(C)(C)C=4O,0.743 µM (active)
17,COC(=O)C1=C(C)NC(C)=C(C(=O)OCCCN2CCC(c3ccccc3)(c3ccccc3)CC2)C1c1cccc([N+](=O)[O-])c1 (stereo not given),inactive
18,COc1cc2c(cc1OC)C1CC(=O)C(CC(C)C)CN1CC2 (stereo not given),inactive
19,NC(=O)Cc1cccc(C(=O)c2ccccc2)c1N,inactive
20,Cc1c(C(=O)NN2CCCCC2)nn(-c2ccc(Cl)cc2Cl)c1-c1ccc(Cl)cc1,26.4 µM (active)

row,SMILES,Potency
1,CCOC(=O)C(C)Oc1cccc2c(=O)n(CC(=O)Nc3ccc4c(c3)OCCO4)ccc12 (stereo not given),inactive
2,Nc1nc(Cl)nc2c1ncn2[C@H]1C[C@H](O)[C@@H](CO)O1,0.935 µM (active)
3,CCN(CC)CCOc1ccc(Nc2ncc3cc(-c4c(Cl)cccc4Cl)c(=O)n(C)c3n2)cc1,0.0296 µM (active)
4,Cc1cccc(-c2[nH]ncc2-c2ccc3ncccc3n2)n1,inactive
5,Cc1cc(Cl)ccc1OCCCC(=O)NO,1.05 µM (active)
6,CCN(CCO)CCCC(C)Nc1ccnc2cc(Cl)ccc12 (stereo not given),inactive
7,NC(=NCc1ccccc1)NC(=O)c1nc(Cl)c(N)nc1N,0.935 µM (active)
8,O=C(c1ccccc1)c1ccc2n1CCC2C(=O)O (stereo not given),9.35 µM (active)
9,CN1C(C(=O)Nc2ccccn2)=C(O)c2sccc2S1(=O)=O,inactive
10,O=C(OC1C[C@H]2CC[C@@H](C1)[N+]21CCCC1)C(O)(c1ccccc1)c1ccccc1 (stereo not given in full),inactive
11,CC1(C)NC(=O)N(c2ccc([N+](=O)[O-])c(C(F)(F)F)c2)C1=O,inactive
12,COc1cc(OC)c(C(=O)CCCN2CCCC2)c(OC)c1,inactive
13,CC(C)CC(=O)N[C@H](C(=O)N[C@H](C(=O)N[C@@H](CC(C)C)[C@@H](O)CC(=O)N[C@@H](C)C(=O)N[C@@H](CC(C)C)[C@@H](O)CC(=O)O)C(C)C)C(C)C (Isovaleryl-VV[Sta]A[Sta]-OH),inactive
14,Cc1ccc(Nc2nccc(N(C)c3ccc4c(C)n(C)nc4c3)n2)cc1S(N)(=O)=O,11.8 µM (active)
15,O=c1c(O)c(-c2ccc(O)cc2O)oc2cc(O)cc(O)c12,inactive
16,O=C(NCC1CCCCN1)c1cc(OCC(F)(F)F)ccc1OCC(F)(F)F (stereo not given),3.32 µM (active)
17,Clc1ccc(C(Cn2ccnc2)OCc2c(Cl)cccc2Cl)c(Cl)c1 (stereo not given),26.4 µM (active)
18,CN(C)c1ccc2nc3ccc(=[N+](C)C)cc-3sc2c1,5.26 µM (active)
19,CC1(C)C(=O)N(CCN2CCC(C(=O)c3ccc(F)cc3)CC2)c2ccccc21,4.69 µM (active)
20,COc1cc2c(N3CCN(C(=O)Nc4ccc(OC(C)C)cc4)CC3)ncnc2cc1OCCCN1CCCCC1,18.7 µM (active)
